Hits are enriched below; roughly 1.2% of the tested compounds scored in any of these assays.
RGS7-Gao reg – human RGS7-Galphao interaction regulation. binding response (% of control), % at 10 µM. Multiplexed bead flow cytometry, RGS7-Galphao binding; actives lie on both sides. P09471. 0.35% of 220,000 active; in the data active = binding response below about 49% or above about 150%; inconclusive = no clear call, values can overlap the other calls; inactive = in between;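 also: fluorescent Galphao held in activated GDP-AlF4 state binding bead-coupled RGS7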
Target sequence (P09471 whole entry, looked up): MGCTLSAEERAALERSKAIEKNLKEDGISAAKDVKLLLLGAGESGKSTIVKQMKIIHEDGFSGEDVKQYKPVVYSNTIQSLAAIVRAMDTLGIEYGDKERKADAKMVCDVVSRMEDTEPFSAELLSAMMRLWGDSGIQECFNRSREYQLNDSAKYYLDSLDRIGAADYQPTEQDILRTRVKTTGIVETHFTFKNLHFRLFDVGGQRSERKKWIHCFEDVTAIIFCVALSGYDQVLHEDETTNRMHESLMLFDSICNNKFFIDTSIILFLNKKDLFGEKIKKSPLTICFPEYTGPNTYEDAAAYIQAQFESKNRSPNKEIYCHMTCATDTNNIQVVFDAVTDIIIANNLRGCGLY
RGS4-Gao reg – modulates binding of RGS4 to human Galphao | P09471 | Multiplexed bead flow cytometry; actives lie on both sides | binding response (% of control), % at 10 µM | 0.33% of 220,000 active; in the data active = binding response below about 49% or above about 150%; inactive = in between;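 also: fluorescent Galphao activated with aluminum fluoride binding bead-coupled RGS4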
RGS8-Gao – regulators of human RGS8-Galphao interaction; P09471; multiplexed bead flow cytometry, RGS8-Galphao binding; actives lie on both sides; response (percent of control binding), % at 10 µM; 0.34% of 220,000 active; in the data active = response below about 60% or above about 140%; inactive = in between;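 also: Galphao activated as the GDP aluminium fluoride complex binding bead-coupled RGS8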
Avidin bead fluor – avidin bead compound fluorescence profile | 0.38% of 220,000 active | Avidin beads, compound fluorescence 488/530 nm, flow cytometry; stronger effect = higher value | fluorescence (KMESF) at 10 µM; in the data active = fluorescence above about 47
GSH bead fluor – compound fluoresces at 488/530 nm on GSH beads; GSH beads flow cytometry, compound fluorescence 488/530 nm; stronger effect = higher value; fluorescence (KMESF) at 10 µM; 0.25% of 190,000 active; in the data active = fluorescence above about 89;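 also: glutathione beads carrying GST-tagged Bcl family fusion proteins plus one bare bead set; values are compound well signal with DMSO vehicle wells as background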
RGS16-Gao – regulators of human RGS16-Galphao interaction. binding response (% of control), % at 10 µM. AID 1441. O15492+P09471. 0.38% of 220,000 active. bead-based flow cytometry RGS16-Galphao binding, fluorescence; actives lie on both sides;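 also: Galphao activated by GDP with aluminum fluoride before binding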
Target sequence (O15492 whole entry, looked up): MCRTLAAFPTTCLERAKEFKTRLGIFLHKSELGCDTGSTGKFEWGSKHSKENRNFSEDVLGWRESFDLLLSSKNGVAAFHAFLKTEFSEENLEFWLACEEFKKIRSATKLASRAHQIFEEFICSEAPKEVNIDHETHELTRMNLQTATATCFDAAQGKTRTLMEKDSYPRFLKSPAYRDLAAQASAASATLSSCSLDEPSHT
Target sequence (P09471 whole entry, looked up): as the sequence (P09471 whole entry, looked up) above
RGS4-Gao HTS – RGS4-Galphao interaction regulator (human). shares compounds with RGS16-Gao. multiplexed bead flow cytometry, RGS–Galpha-o binding. RGS4–Galpha-o binding response, % at 10 µM. 99% of 1,600 active. AID 1504;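 also: fluorescently labeled Galpha-o bound to GDP with aluminium fluoride binding biotinylated RGS beads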
Avidin counter – biotin-avidin bead binding disruption counter-screen. shares compounds with RGS16-Gao. streptavidin beads, fluorescein-biotin binding, flow cytometry. 1,700 tested, under 10 active. inhibition, % at 10 µM;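 active = inhibition above 50%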;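 also: median green fluorescence of gated singlet beads compared with DMSO control wells; 0% = DMSO wells and 100% = complete loss of bead fluorescence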
RGS8-Gao confirm – RGS8-Galphao interaction regulation, single point confirmation. 3% of 1,700 active. binding response (% of control), % at 10 µM. bead-based flow cytometry RGS8-Galphao binding, fluorescence; actives lie on both sides. shares compounds with RGS16-Gao; in the data active = binding response below about 72% or above about 130%; inactive = in between;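 also: Galphao activated as GDP AlF4 complex before binding bead RGS8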
RGS7-Gao single – confirmation of regulators of human RGS7-Galphao interaction. shares compounds with RGS16-Gao. bead-based flow cytometry RGS7-Galphao binding; actives lie on both sides. response (percent of control binding), % at 10 µM. 7.8% of 1,700 active. AID 1837; in the data active = response below about 75% or above about 130%; inactive = in between;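 also: fluorescent Galphao activated with GDP and aluminum fluoride binding bead-coupled RGS7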
RGS16-Gao conf – RGS16-Galphao interaction regulation, single point confirmation | shares compounds with RGS16-Gao | bead-based flow cytometry, RGS16-Galphao binding; actives lie on both sides | response (% of control binding), % at 10 µM | 4% of 1,700 active | AID 1838; in the data active = response below about 74% or above about 130%; inactive = in between;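 also: Galphao activated as the GDP aluminium fluoride complex binding bead-coupled RGS16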
RGS4-Gao single – confirmation of regulators of human RGS4-Galphao interaction | 4% of 1,700 active | RGS4-Galphao binding, multiplexed bead flow cytometry; actives lie on both sides | AID 1840 | shares compounds with RGS16-Gao | binding response (% of control), % at 10 µM; in the data active = binding response below about 74% or above about 130%; inactive = in between
RGS19-Gao conf – confirmation of regulators of human RGS19-Galphao interaction; 5% of 1,700 active; response (percent of control binding), % at 10 µM; shares compounds with RGS16-Gao; bead-based flow cytometry RGS19-Galphao binding; actives lie on both sides; in the data active = response below about 50% or above about 160%; inactive = in between;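 also: 100% = no compound control and 0% = blank background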
Active calls of the source: *; [ ] = remark or other dose. Unless noted, no rule for the calls is given here.

`Nc1cc(=O)[nH]c(N2CCN(c3ccccc3)CC2)n1` gave RGS7-Gao reg 103, RGS4-Gao reg 98, RGS8-Gao 100, Avidin bead fluor 9, GSH bead fluor 17 and RGS16-Gao 100.
NCCSc1c(-c2ccc(Cl)cc2)[nH]c2ccccc12 was read as RGS7-Gao reg inconclusive, RGS4-Gao reg 104, RGS8-Gao 102, Avidin bead fluor 6 and RGS16-Gao 106.
COC(OC)c1ccnc(-c2ccc(OC(=O)c3ccccc3)cc2)n1 was read as RGS7-Gao reg inconclusive, RGS4-Gao reg 88, RGS8-Gao 90, Avidin bead fluor 10, GSH bead fluor 10 and RGS16-Gao 89.
`Oc1ccc(Nc2nc3ccccc3nc2Nc2ccc(O)cc2)cc1` gave RGS7-Gao reg 161*[activator], RGS4-Gao reg 165*[activator], RGS8-Gao 110, Avidin bead fluor 80*, GSH bead fluor 24, RGS16-Gao 170, Avidin counter 0, RGS8-Gao confirm 95, RGS7-Gao single 84, RGS16-Gao conf 90, RGS4-Gao single 87 and RGS19-Gao conf 81.
Cc1cc(N)ccc1-n1c(C)ccc1C was read as RGS7-Gao reg 98, RGS4-Gao reg 101, RGS8-Gao 98, Avidin bead fluor 28, GSH bead fluor 10 and RGS16-Gao 98.
Screening CC(=O)c1cccc(NC(=O)NCCc2c[nH]c3ccccc23)c1 returned RGS7-Gao reg inconclusive, RGS4-Gao reg 89, RGS8-Gao 96, Avidin bead fluor 7 and RGS16-Gao 88.
Screening O=C1CC(c2ccc(S(=O)(=O)NCCOc3ccccc3)cc2)CN1 (stereo unspecified) returned GSH bead fluor 33, Avidin counter 2, RGS8-Gao confirm 101, RGS7-Gao single 97, RGS16-Gao conf 100, RGS4-Gao single 97 and RGS19-Gao conf 103.
`COc1ccc(N=C(N(C)C)P(=O)(N(C)C)N(C)C)cc1` gave RGS7-Gao reg 126, RGS4-Gao reg 138, RGS8-Gao 150*[activator], Avidin bead fluor 3, GSH bead fluor 39, RGS16-Gao inactive, RGS4-Gao HTS 138*, Avidin counter 1, RGS8-Gao confirm 101, RGS7-Gao single 100, RGS16-Gao conf 105, RGS4-Gao single 103 and RGS19-Gao conf 111.
`NC(=S)NNC(=O)c1cccc(Br)c1` gave RGS7-Gao reg 100, RGS4-Gao reg 105, RGS8-Gao 102, Avidin bead fluor 29, GSH bead fluor 19 and RGS16-Gao 104.
O=C(NCc1ccc2c(c1)OCO2)NC12CC3CC(CC(C3)C1)C2 was read as RGS7-Gao reg 137, RGS4-Gao reg 136, RGS8-Gao 149*[activator], Avidin bead fluor 21, GSH bead fluor 15, RGS16-Gao 162, RGS4-Gao HTS 136*, Avidin counter 0, RGS8-Gao confirm 92, RGS7-Gao single 89, RGS16-Gao conf 88, RGS4-Gao single 82 and RGS19-Gao conf 223*[activator].
Screening CCOc1cc(/C=N/O)ccc1OCc1ccc([N+](=O)[O-])cc1 returned RGS7-Gao reg 101, RGS4-Gao reg 101, RGS8-Gao 99, Avidin bead fluor 15, GSH bead fluor 11 and RGS16-Gao 98.
Screening O=[N+]([O-])c1cc2c(cc1/C=N/n1c(-c3ccccn3)n[nH]c1=S)OCO2 returned RGS7-Gao reg 84, RGS4-Gao reg 86, RGS8-Gao 72, Avidin bead fluor 6, GSH bead fluor 2, RGS16-Gao -3.6*, RGS4-Gao HTS 86*, Avidin counter 2, RGS8-Gao confirm 95, RGS7-Gao single 115, RGS16-Gao conf 86, RGS4-Gao single 98 and RGS19-Gao conf 76.
For CCN(CC)c1ccc(N=Cc2ccccc2[N+](=O)[O-])cc1 the results were RGS7-Gao reg 95, RGS4-Gao reg 93, RGS8-Gao 84, Avidin bead fluor 2, GSH bead fluor 9 and RGS16-Gao 58.
O=C(/C=C/c1ccc2c(c1)OCO2)NCc1ccncc1 was read as RGS7-Gao reg inconclusive, RGS4-Gao reg 95, RGS8-Gao 94, Avidin bead fluor 5 and RGS16-Gao 92.
COC(=O)C(NC(C)=O)(Nc1nc2ccc(S(C)(=O)=O)cc2s1)C(F)(F)F (stereo unspecified) was read as RGS7-Gao reg 94, RGS4-Gao reg 97, RGS8-Gao 92, Avidin bead fluor 3, GSH bead fluor 57, RGS16-Gao -18* and RGS4-Gao HTS 97*.
For Cc1[nH]c2ccccc2c1SCC(=O)O the results were RGS7-Gao reg 97, RGS4-Gao reg 100, RGS8-Gao 101, Avidin bead fluor 7, GSH bead fluor 15 and RGS16-Gao 101.
O=C(CC1C(=O)NCCN1Cc1ccc(-c2ccccc2)cc1)NCCCn1ccnc1 (stereo unspecified) was read as RGS7-Gao reg inconclusive, RGS4-Gao reg 106, RGS8-Gao 103, Avidin bead fluor 5 and RGS16-Gao 103.
COc1ccc(N2CCN(c3nc4ccccc4n3CC(=O)c3ccccc3)CC2)cc1 was read as RGS7-Gao reg 165*[activator], RGS4-Gao reg 108, RGS8-Gao 99, Avidin bead fluor 76*, GSH bead fluor 35, RGS16-Gao 103, RGS4-Gao HTS 108*, Avidin counter 0, RGS8-Gao confirm 105, RGS7-Gao single 104, RGS16-Gao conf 107, RGS4-Gao single 104 and RGS19-Gao conf 109.
